From PubChem
The entries come from a sample that favours hits as a whole.
a7 integrin act – integrin-mediated muscular dystrophy alleviation activation; alpha7betagal myoblasts, beta-gal FDG fluorescence, 48 h; AID 624291; Potency, µM (doses to about 38.3 µM), inactives show at the highest dose activation, hits mostly activators; 350,000 compounds, 0.064% hits;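 also: potency is read from the fitted curve at half-maximal effect; 100% = response of the positive control SU9516; nearly all actives have a fitted effect of over 60% in size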
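alpha7betagal+/- myoblasts (passage 13, 250/well) treated 48 h at 37C with compounds at 1:260 dilution of DMSO stock. Lysed, then beta-galactosidase activity read as FDG fluorescence (ex 480/em 540) after 30 min, with pre-read for autofluorescence.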
ERG Ets-DNA blk – ERG Ets/DNA interaction inhibition. Potency, µM (highest dose often 76.9 µM), inactives show top-dose FP activity, negative = inhibition, usual class: inhibitors. fluorescence polarization, His-ERG Ets domain / labelled DNA. 370,000 compounds, 0.028% hits. P11308; active = well fitted inhibition curve with a large enough effect in the polarisation, with a control signal flat; inconclusive = small, poorly fitted or top-dose-only effect, or effect the other way, or a change in a side signal; inactive = no such curve, though single readings can be large or run the other way; the % refers to the polarisation;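 also: polarization taken with two DNA probes labelled with fluorescein and Texas red; potency is read from the fitted curve at half-maximal effect; % of control where 0% means no effect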
Target sequence (P11308 whole entry, looked up, the tested form may be a part): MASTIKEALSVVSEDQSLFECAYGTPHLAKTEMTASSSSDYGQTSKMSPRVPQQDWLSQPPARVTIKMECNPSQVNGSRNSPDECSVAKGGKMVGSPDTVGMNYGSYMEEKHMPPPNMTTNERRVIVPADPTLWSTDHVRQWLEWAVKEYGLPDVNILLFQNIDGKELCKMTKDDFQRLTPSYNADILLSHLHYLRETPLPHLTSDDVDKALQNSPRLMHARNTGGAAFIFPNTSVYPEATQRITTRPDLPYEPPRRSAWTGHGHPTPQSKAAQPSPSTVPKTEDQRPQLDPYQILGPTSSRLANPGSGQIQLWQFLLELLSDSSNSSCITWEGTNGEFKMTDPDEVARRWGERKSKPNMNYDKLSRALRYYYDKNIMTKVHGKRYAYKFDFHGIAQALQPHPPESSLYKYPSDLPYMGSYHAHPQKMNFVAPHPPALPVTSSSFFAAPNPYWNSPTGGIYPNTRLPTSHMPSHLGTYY
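His-tagged ERG Ets domain (1 uM in the protein solution; 300mM KCl, 50mM Tris-HCl, 1mM EDTA, 1mM DTT, pH 7.5) received compound, then a probe mix of 5 nM fluorescein-DNA and 100nM Texas-615-DNA. Fluorescence polarization was read for both dyes.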
Giardia killer – Giardia lamblia killing; Giardia lamblia trophozoite viability; activity change, % at 7.66 µM, hits read low; 340,000 compounds, 0.15% hits; AID 540267; in the data active = activity change below about -80%; inconclusive = between about -30% and that limit;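 also: parasites exposed to compound for two days anaerobically before the ATP read; % is scaled to controls: 0 for no effect and ±100 for the full control effect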
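Media and compound were dispensed first, then trophozoites at 100 cells/well; plates sat 48 hrs at 37 deg C without oxygen before ATP luminescence reagent was added and read after 15-30 min at room temperature.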
VP16 counter – inhibits Gal4-VP16 luciferase reporter, ROR gamma counter-screen; Drosophila S2 Gal4-VP16 UAS-luciferase, luminescence, 20 h; Potency, µM (top dose mostly 53.6 µM), for inactives: at the highest dose activity, negative = inhibition, hits mostly inhibitors; 310,000 compounds, 3.5% hits;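 also: Gal4-VP16 expression switched on by copper sulfate through the metallothionein promoter; potency is read from the fitted curve at half-maximal effect; % is scaled to controls: 0 for no effect and ±100 for the full control effect; nearly all actives have a fitted effect of over 50% in size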
RORgamma inh – ROR gamma (mouse) transcription inhibition; P51450; Drosophila S2 Gal4-RORgamma UAS-luciferase reporter, 20 h; Potency, µM (doses to about 53.6 µM), inactives show at the top dose activity change, negative = inhibition, usual class: inhibitors; 310,000 compounds, 5.4% hits; also: potency is read from the fitted curve at half-maximal effect; % is scaled to controls: 0 for no effect and ±100 for the full control effect; nearly all actives have a fitted effect of over 60% in size
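Read-out: Photinus luciferase luminescence; inhibitors lower reporter signal. Insect Schneider cells with Gal4-ROR gamma fusion under metallothionein promoter, UAS reporter; 700 uM final copper sulfate induction, 20 hr, ambient temperature.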
* marks the source's active call; other numbers are inactive results; [ ] = remark or other dose. Unless noted, calls follow the shape of the dose curve; as a rule, active = well fitted curve in the direction sought with a large enough effect; inconclusive = small, poorly fitted or top-dose-only effect, or another doubt; inactive = no such curve, though single readings can be large; an effect the other way counts as inactive or inconclusive.

COC(=O)N1CCC2(CCN(Cc3cc(C(F)(F)F)cc(C(F)(F)F)c3)CC2)CC1 was read as VP16 counter 4.4% and RORgamma inh 6.2%.
Screening Cc1noc(C)c1-c1nc(Nc2ccncc2)c2ccccc2n1 returned VP16 counter -2.9% and RORgamma inh 8.91µM*.
Screening O=C(Nc1nccs1)c1ccc(-c2ccc(F)cc2)o1 returned a7 integrin act 3.1%, ERG Ets-DNA blk -7.6%, Giardia killer inconclusive, VP16 counter inconclusive and RORgamma inh inconclusive.
CCN1CCCc2cc(CN(CCN3CCOCC3)C(=S)Nc3ccccc3OC)ccc21 was read as a7 integrin act inconclusive, ERG Ets-DNA blk 0.3%, Giardia killer -0.9, VP16 counter -13.9% and RORgamma inh 10µM*.
For Cn1c(/C=N/NC(=O)c2ccccc2Br)nc2ccccc21 the results were a7 integrin act -17.1%, Giardia killer 1.7, VP16 counter -28.0% and RORgamma inh -31.4%.
Screening CCOc1ccc(-c2nc(CN3CCCCC3CCn3cccn3)c(C)o2)cc1 (centres undefined) returned a7 integrin act -35.6%, ERG Ets-DNA blk 11.2%, Giardia killer 4.3, VP16 counter -17.9% and RORgamma inh -33.9%.
CCOc1ccccc1N1CCN(C(=O)c2cc3cc(OC)ccc3[nH]2)CC1 was read as a7 integrin act 0.0%, ERG Ets-DNA blk -1.6%, Giardia killer -24.9, VP16 counter 8.8% and RORgamma inh 5.5%.
`S=c1[nH]nc(CCc2ccccc2)n1-c1ccc(Cl)cc1` gave a7 integrin act 14.8%, ERG Ets-DNA blk 7.5%, Giardia killer 4.9, VP16 counter inconclusive and RORgamma inh 1.78µM*.
For O=C1NC2(CCCCCC2)N=C1c1ccc(Br)cc1 the results were a7 integrin act 27.8%, ERG Ets-DNA blk -9.4%, Giardia killer -15.3, VP16 counter -3.1% and RORgamma inh 1.8%.
`COc1ccc(OC)c(CN2CCN(C(=O)CCC(=O)c3cccs3)CC2)c1` gave a7 integrin act -12.8%, ERG Ets-DNA blk -5.4% and Giardia killer -11.4.
`CC1Cc2ccccc2N1C(=S)NC(=O)C1(C)CC1(Cl)Cl` (centres undefined) gave a7 integrin act -14.8%, ERG Ets-DNA blk 12.6%, Giardia killer -18.0, VP16 counter 2.24µM* and RORgamma inh 0.631µM*.
For COc1ccc(C(=O)NCCn2cc(SCC(=O)NCc3ccco3)c3ccccc32)cc1 the results were a7 integrin act -25.4%, ERG Ets-DNA blk -2.4%, Giardia killer 10.2, VP16 counter -23.3% and RORgamma inh 10µM*.
Screening CCN1CCCc2cc(CN(CCN3CCOCC3)C(=S)Nc3ccccc3C)ccc21 returned a7 integrin act -8.2%, ERG Ets-DNA blk -2.7%, Giardia killer 14.5, VP16 counter -10.5%[10 µM] and RORgamma inh 4.9%.
Screening Cc1ccc2[nH]c(O)c(N=NC(N)=S)c2c1 returned a7 integrin act 17.4%, ERG Ets-DNA blk -3.8%, Giardia killer -3.6, VP16 counter 1.8% and RORgamma inh 20.3%.
COc1ccccc1-c1cc(C(=O)N/N=C/c2ccc(C)s2)c2ccccc2n1 was read as a7 integrin act 22.9%, ERG Ets-DNA blk -1.9%, Giardia killer 9.9, VP16 counter 4.47µM* and RORgamma inh 2.82µM*.
Screening COc1ccc(NC(=S)N(CCc2ccc(OC)c(OC)c2)Cc2ccccn2)cc1 returned a7 integrin act 5.3%, ERG Ets-DNA blk -5.9%, Giardia killer 4.6, VP16 counter -21.0% and RORgamma inh inconclusive.
`CC(C)c1ccc(/C=N\NC(=O)c2ccc(Cn3cccn3)o2)cc1` gave a7 integrin act -1.8%, ERG Ets-DNA blk -1.1%, Giardia killer -16.7, VP16 counter inconclusive and RORgamma inh -32.7%.
`O=C(Nc1nc2ccc(F)cc2s1)C1=NN(c2ccccc2)C(=O)CC1` gave a7 integrin act 3.6%, ERG Ets-DNA blk 19.2%, Giardia killer 18.6, VP16 counter inconclusive and RORgamma inh inconclusive.
`CCOC(=O)Cc1csc(NC(=O)Cc2ccc([N+](=O)[O-])cc2)n1` gave a7 integrin act 0.5%, ERG Ets-DNA blk -3.7%, Giardia killer -1.3, VP16 counter 1.5% and RORgamma inh 0.6%.
`Cc1[nH]n(-c2ccccc2)c(=O)c1/C=N/N(C)c1ccccc1` gave a7 integrin act -4.8%, Giardia killer 0.4, VP16 counter inconclusive and RORgamma inh 7.94µM*.
Screening O=C(CNc1ccc2ccccc2c1)N/N=C/c1ccc([N+](=O)[O-])o1 returned a7 integrin act -53.7%, ERG Ets-DNA blk 12.5%, Giardia killer -90.9*, VP16 counter inconclusive and RORgamma inh -18.1%.
For COc1ccc2c(c1)-c1nc(NC(=O)c3cccs3)sc1CC2 the results were a7 integrin act 4.8%, ERG Ets-DNA blk -9.5%, Giardia killer -11.1, VP16 counter inconclusive and RORgamma inh 8.91µM*.
CCOC(=O)N1CCN(C(=S)NC(=O)c2cc(Br)ccc2Cl)CC1 was read as a7 integrin act 0.0%, ERG Ets-DNA blk -5.4%, Giardia killer 6.3, VP16 counter 5.01µM* and RORgamma inh 0.891µM*.
S=C(Nc1ccc(Br)cc1)NC1CCCCC1 was read as a7 integrin act -47.7%, ERG Ets-DNA blk -7.4%, Giardia killer -13.5, VP16 counter 17.8µM* and RORgamma inh 7.94µM*.
Screening CN(C)C(=O)c1ccc(-c2cncnc2NCc2cccnc2)cc1 returned VP16 counter -18.8% and RORgamma inh 10.3%.
Cc1cccc(Cl)c1OCCCCn1ccnc1 was read as a7 integrin act 9.9%[7.66 µM], ERG Ets-DNA blk 6.4%, Giardia killer 18.1, VP16 counter 19.5% and RORgamma inh 15.8µM*.
Screening S=C(c1cn(Cc2ccccc2)c2ccccc12)N1CCOCC1 returned a7 integrin act 14.9%, ERG Ets-DNA blk 6.9%, Giardia killer -9.2, VP16 counter -15.1% and RORgamma inh 11.2µM*.
CN=c1scc(C)n1/N=C/c1ccc(O)cc1O was read as a7 integrin act 8.7%, ERG Ets-DNA blk -6.1%, Giardia killer inconclusive, VP16 counter 1.26µM* and RORgamma inh 0.631µM*.
C(=N\Nc1nc2ccccc2[nH]1)/C1CCCCC1 was read as a7 integrin act -19.7%, ERG Ets-DNA blk 10.3%, Giardia killer 11.6, VP16 counter inconclusive and RORgamma inh 11.2µM*.
Screening NC(=S)N=Nc1c(O)[nH]c2c(Br)cc(Br)cc12 returned a7 integrin act -15.8%, ERG Ets-DNA blk 20.6%, Giardia killer 9.2, VP16 counter 11.2µM* and RORgamma inh 3.55µM*.
For S=c1[nH]nc(-c2ccccn2)n1/N=C/c1ccccc1 the results were a7 integrin act -23.6%, Giardia killer -16.9, VP16 counter -3.2% and RORgamma inh inconclusive.
